The full list was thinned out, with hits kept by preference.
VP16 counter – inhibits Gal4-VP16 luciferase reporter, ROR gamma counter-screen; Potency, µM (top dose mostly 53.6 µM), inactives show at the top dose activity, negative = inhibition, actives largely listed as inhibitors; 310,000 compounds, 3.5% hits; AID 2546; Drosophila S2 Gal4-VP16 UAS-luciferase, luminescence, 20 h;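 also: Gal4-VP16 expression switched on by copper sulfate through the metallothionein promoter; potency is read from the fitted curve at half-maximal effect; % is scaled to controls: 0 for no effect and ±100 for the full control effect; nearly all actives have a fitted effect of over 50% in size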
ERG-DNA inh – ERG Ets/DNA interaction inhibition; P11308; fluorescence polarization, His-ERG Ets domain / labelled DNA; Potency, µM (top dose mostly 76.9 µM), without a hit: at the top dose FP activity, negative = inhibition, most hits filed as inhibitors; 370,000 compounds, 0.028% hits; AID 624246; active = well fitted inhibition curve with a large enough effect in the polarisation, with a control signal flat; inconclusive = small, poorly fitted or top-dose-only effect, or effect the other way, or a change in a side signal; inactive = no such curve, though single readings can be large or run the other way; the % refers to the polarisation;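 also: polarization taken with two DNA probes labelled with fluorescein and Texas red; potency is read from the fitted curve at half-maximal effect; % of control where 0% means no effect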
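His-tagged ERG Ets domain (1 uM in the protein solution; 300mM KCl, 50mM Tris-HCl, 1mM EDTA, 1mM DTT, pH 7.5) received compound, then a probe mix of 5 nM fluorescein-DNA and 100nM Texas-615-DNA. Fluorescence polarization was read for both dyes.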
RORg inh – inhibitors of mouse ROR gamma transcriptional activity; P51450; Drosophila S2 Gal4-RORgamma UAS-luciferase reporter, 20 h; Potency, µM (doses to about 53.6 µM), for the others: at the top dose activity change, negative = inhibition, hits mostly inhibitors; 310,000 compounds, 5.4% hits; AID 2551; also: potency is read from the fitted curve at half-maximal effect; % is scaled to controls: 0 for no effect and ±100 for the full control effect; nearly all actives have a fitted effect of over 60% in size
Target sequence (P51450 whole entry, looked up, the tested form may be a part): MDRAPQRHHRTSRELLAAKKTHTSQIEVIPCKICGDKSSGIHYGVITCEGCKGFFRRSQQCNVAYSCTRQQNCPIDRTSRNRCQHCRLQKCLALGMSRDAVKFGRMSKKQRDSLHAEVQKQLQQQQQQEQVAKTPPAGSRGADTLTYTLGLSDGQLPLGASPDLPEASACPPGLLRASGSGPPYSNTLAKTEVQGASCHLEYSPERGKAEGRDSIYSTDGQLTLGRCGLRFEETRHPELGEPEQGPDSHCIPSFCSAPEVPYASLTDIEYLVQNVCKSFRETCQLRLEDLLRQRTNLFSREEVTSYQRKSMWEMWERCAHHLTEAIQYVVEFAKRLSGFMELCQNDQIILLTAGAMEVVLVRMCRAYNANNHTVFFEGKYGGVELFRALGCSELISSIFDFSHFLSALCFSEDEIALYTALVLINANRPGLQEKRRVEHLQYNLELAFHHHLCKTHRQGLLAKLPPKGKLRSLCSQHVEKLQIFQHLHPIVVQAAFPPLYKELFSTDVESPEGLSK
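Stably transfected Drosophila Schneider cells are the test system, with ROR gamma fused to Gal4 and luciferase under UAS control; luminescence is read after 20 hr of 700 uM copper sulfate induction at ambient temperature.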
Integrin act MD – activators of alpha7 integrin expression for muscular dystrophy; alpha7betagal myoblasts, beta-gal FDG fluorescence, 48 h; AID 624291; Potency, µM (top dose mostly 38.3 µM), for the others: at the highest dose activation, usual class: activators; 350,000 compounds, 0.064% hits;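 also: potency is read from the fitted curve at half-maximal effect; 100% = response of the positive control SU9516; nearly all actives have a fitted effect of over 60% in size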
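Alpha7betagal+/- myoblasts (passage 13) were plated 16-24 hr, then exposed to compounds (1:260 dilution of DMSO stock) for 48 hours at 37C. After MPER lysis, β-galactosidase reporter activity was read as FDG fluorescence (ex 480/em 540) after 30 minutes.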
Giardia killer – Giardia lamblia killing; activity change, % at 7.66 µM, hits read low; 340,000 compounds, 0.15% hits; Giardia lamblia trophozoite viability; in the data active = activity change below about -80%; inconclusive = between about -30% and that limit;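 also: parasites exposed to compound for two days anaerobically before the ATP read; % is scaled to controls: 0 for no effect and ±100 for the full control effect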
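Luminescent ATP signal served as the viability read-out, measured 15-30 min after adding ATP detection reagent to trophozoites that had been incubated with compounds for 48 hrs at 37 deg C anaerobically at 100 cells/well.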
The depositor's hits bear a star; [ ] = remark or other dose. Unless noted, calls follow the shape of the dose curve; as a rule, active = well fitted curve in the direction sought with a large enough effect; inconclusive = small, poorly fitted or top-dose-only effect, or another doubt; inactive = no such curve, though single readings can be large; an effect the other way counts as inactive or inconclusive.

N#Cc1ccc(C(=O)Nc2nnc(-c3ccccn3)o2)cc1 was read as VP16 counter 0.891µM*, ERG-DNA inh 3.0%, RORg inh 1.26µM*, Integrin act MD 17.6% and Giardia killer -2.9.
Screening COc1cccc(-c2csc(N3CCN(C(=S)Nc4cccc(C)c4)CC3)n2)c1 returned VP16 counter 3.16µM*, ERG-DNA inh 23.1%, RORg inh 7.08µM*, Integrin act MD -15.7% and Giardia killer -1.5.
`O=C(CCc1cn2ccccc2n1)NC1CCCc2c1cnn2-c1ccccc1F` (centres undefined) gave VP16 counter -2.9%, ERG-DNA inh 1.4%, RORg inh 17.7%, Integrin act MD -32.6% and Giardia killer 14.2.
`Cc1cc([N+](=O)[O-])ccc1NC(=S)NC(=O)C(c1ccccc1)c1ccccc1` gave VP16 counter 10µM*, ERG-DNA inh -4.1%, RORg inh 7.94µM*, Integrin act MD -3.4% and Giardia killer -26.0.
For Cc1[nH]n(-c2ccccc2)c(=S)c1C=NCCCN=Cc1c(C)[nH]n(-c2ccccc2)c1=S the results were VP16 counter 1.78µM*, ERG-DNA inh -2.4%, RORg inh 0.631µM*, Integrin act MD -39.2% and Giardia killer 15.2.
`CC(C)(C)c1ccc(/C=C/C(=O)c2ccc(NC3=NCCCS3)cc2)cc1` gave VP16 counter 5.62µM*, ERG-DNA inh -5.2%, RORg inh inconclusive, Integrin act MD -60.4% and Giardia killer -5.5.
`CCOC(=O)C1CCCN(c2c(NCCN3CCCCC3C)c(=O)c2=O)C1` (centres undefined) gave VP16 counter -3.7%, ERG-DNA inh -8.7%, RORg inh 1.8%, Integrin act MD -5.0% and Giardia killer -19.0.
For CC1=NN(C(=O)c2ccc(C)o2)C(O)(c2ccccc2)C1 (centres undefined) the results were VP16 counter 6.31µM*, ERG-DNA inh 9.7%, RORg inh 3.16µM*, Integrin act MD -12.2% and Giardia killer 1.1.
Screening COc1ccc([C@H]2CC(=O)C=C(c3cccc4c3Oc3ccccc3S4)C2)cc1 returned ERG-DNA inh -3.1%, Integrin act MD 11.3% and Giardia killer -14.1.
`Cc1ccc(SCC(=O)Nc2nnc(-c3ccco3)o2)cc1` gave ERG-DNA inh 12.6%, Integrin act MD 12.9% and Giardia killer 6.7.
Screening C=CCSc1nc2ccccc2n1C(=O)/C=C/c1ccc(OC)c(OC)c1 returned VP16 counter 11.2µM*, ERG-DNA inh 11.0%, RORg inh 5.01µM*, Integrin act MD -34.6% and Giardia killer 3.5.
Screening COc1ccc(CCNC(=O)C(=O)Nc2ccc(C)c(C)c2)cc1 returned ERG-DNA inh -10.1%.
For c1ccc(-c2nnc(SCc3nc4ccccc4[nH]3)n2Cc2ccco2)cc1 the results were VP16 counter inconclusive, ERG-DNA inh 5.3%, RORg inh 11.2µM*, Integrin act MD -16.3% and Giardia killer 5.0.
`O=C(/C=C/c1ccccc1Cl)Nc1cccc(O)c1` gave VP16 counter 2.51µM*, ERG-DNA inh 14.0%, RORg inh 0.316µM*, Integrin act MD 1.0% and Giardia killer -18.3.
`S=C(NCc1ccccc1)NCc1ccccc1Cl` gave VP16 counter 20µM*, ERG-DNA inh 11.0%, RORg inh 12.6µM*, Integrin act MD 0.0% and Giardia killer -9.6.
For Cc1cc(C(=O)N/N=C/C(Cl)=C/c2ccccc2)c(C)o1 the results were VP16 counter 12.6µM*, ERG-DNA inh 2.5%, RORg inh -10.5%, Integrin act MD -22.1% and Giardia killer inconclusive.
CCc1cc(C(=O)Nc2ncccc2O)sc1C was read as VP16 counter 10µM*, ERG-DNA inh -10.4%, RORg inh 7.94µM*, Integrin act MD 7.4% and Giardia killer -28.7.
Screening C=CCN=C1NN=C(c2cc(C)n(CC=C)c2C)CS1 returned VP16 counter inconclusive, ERG-DNA inh -0.5%, RORg inh 11.2µM*, Integrin act MD -44.0% and Giardia killer -17.3.
Screening CC(=O)OCOC(=O)CNc1ccccc1OCCOc1ccccc1NCC(=O)OCOC(C)=O returned VP16 counter -0.1% and RORg inh inconclusive.
`CC(=O)NC(c1cc(Cl)c2cccnc2c1O)C(C)C` (centres undefined) gave Giardia killer 5.2.
`CCOC(=O)c1c(C)n(S(=O)(=O)c2ccc(C)cc2)c2ccc(NS(=O)(=O)c3ccc(C)cc3)cc12` gave ERG-DNA inh 5.1%.
`CCC(NC(=O)NC1CCCCC1)c1ccccc1` (centres undefined) gave VP16 counter 9.6%, ERG-DNA inh 2.6%, RORg inh inconclusive, Integrin act MD -11.1% and Giardia killer -5.8.
O=C(CNC(=O)/C=C/c1ccccc1)N=Nc1c(O)n(Cc2ccccc2)c2ccccc12 was read as VP16 counter 6.5% and RORg inh 21.0%.
For CC1CCCCC1NC(=S)NC(=O)c1sc2ccccc2c1Cl (centres undefined) the results were VP16 counter 6.0%, ERG-DNA inh -1.4%, RORg inh -8.6%, Integrin act MD 11.0% and Giardia killer -1.3.
Screening O=C1c2ccccc2NC(c2ccccc2OCc2ccccc2)N1Cc1ccco1 (centres undefined) returned Giardia killer -21.5.
`O=[N+]([O-])/C(Cl)=C(/NCCO)C(Cl)=C(Cl)Cl` gave ERG-DNA inh 10.2%, Integrin act MD 2.6% and Giardia killer -100.1*.
`Cc1ccc(C(=O)NC(=S)N2CCN(C(=O)OC(C)(C)C)CC2)cc1Br` gave VP16 counter 1.12µM*, ERG-DNA inh 7.6%, RORg inh 0.631µM*, Integrin act MD inconclusive and Giardia killer -2.4.
CCCCC(CC)COCCCN (centres undefined) was read as VP16 counter 6.4% and RORg inh 18.2%.
`COC(=O)C1=C(C)N(Cc2ccccc2)C(=NCC(C)C)N[C@H]1c1ccc(Br)cc1` gave VP16 counter 7.08µM* and RORg inh 1.78µM*.
Screening CC1Cc2ccccc2C(CCc2ccccc2)=N1 (centres undefined) returned VP16 counter -5.0%, ERG-DNA inh -10.7%, RORg inh 12.6µM*, Integrin act MD 0.4% and Giardia killer 31.6.
`O=C(N/N=C/c1ccccc1C(=O)O)c1cccc(S(=O)(=O)N2CCCCC2)c1` gave ERG-DNA inh -2.9%, Integrin act MD -33.7% and Giardia killer 5.8.
For CCCOc1ccc(C(=O)Nc2cc3nn(-c4ccc(CC)cc4)nc3cc2C)cc1 the results were ERG-DNA inh -1.6%.

Screens (PubChem)
